Measured values as given in PubChem BioAssay (NCATS).
Results filed as inconclusive are left out. Unmarked numbers belong to inactive results. The source made the active and inactive calls. Calls follow the shape of the dose curve; as a rule, active = well fitted inhibition curve with a large enough effect; inconclusive = small, poorly fitted or top-dose-only effect; inactive = flat fitted curve, though single readings scatter.

Target: Voltage-gated inwardly rectifying potassium channel KCNH2 (Homo sapiens) (UniProt Q12809)
Sequence (Q12809 whole entry, looked up): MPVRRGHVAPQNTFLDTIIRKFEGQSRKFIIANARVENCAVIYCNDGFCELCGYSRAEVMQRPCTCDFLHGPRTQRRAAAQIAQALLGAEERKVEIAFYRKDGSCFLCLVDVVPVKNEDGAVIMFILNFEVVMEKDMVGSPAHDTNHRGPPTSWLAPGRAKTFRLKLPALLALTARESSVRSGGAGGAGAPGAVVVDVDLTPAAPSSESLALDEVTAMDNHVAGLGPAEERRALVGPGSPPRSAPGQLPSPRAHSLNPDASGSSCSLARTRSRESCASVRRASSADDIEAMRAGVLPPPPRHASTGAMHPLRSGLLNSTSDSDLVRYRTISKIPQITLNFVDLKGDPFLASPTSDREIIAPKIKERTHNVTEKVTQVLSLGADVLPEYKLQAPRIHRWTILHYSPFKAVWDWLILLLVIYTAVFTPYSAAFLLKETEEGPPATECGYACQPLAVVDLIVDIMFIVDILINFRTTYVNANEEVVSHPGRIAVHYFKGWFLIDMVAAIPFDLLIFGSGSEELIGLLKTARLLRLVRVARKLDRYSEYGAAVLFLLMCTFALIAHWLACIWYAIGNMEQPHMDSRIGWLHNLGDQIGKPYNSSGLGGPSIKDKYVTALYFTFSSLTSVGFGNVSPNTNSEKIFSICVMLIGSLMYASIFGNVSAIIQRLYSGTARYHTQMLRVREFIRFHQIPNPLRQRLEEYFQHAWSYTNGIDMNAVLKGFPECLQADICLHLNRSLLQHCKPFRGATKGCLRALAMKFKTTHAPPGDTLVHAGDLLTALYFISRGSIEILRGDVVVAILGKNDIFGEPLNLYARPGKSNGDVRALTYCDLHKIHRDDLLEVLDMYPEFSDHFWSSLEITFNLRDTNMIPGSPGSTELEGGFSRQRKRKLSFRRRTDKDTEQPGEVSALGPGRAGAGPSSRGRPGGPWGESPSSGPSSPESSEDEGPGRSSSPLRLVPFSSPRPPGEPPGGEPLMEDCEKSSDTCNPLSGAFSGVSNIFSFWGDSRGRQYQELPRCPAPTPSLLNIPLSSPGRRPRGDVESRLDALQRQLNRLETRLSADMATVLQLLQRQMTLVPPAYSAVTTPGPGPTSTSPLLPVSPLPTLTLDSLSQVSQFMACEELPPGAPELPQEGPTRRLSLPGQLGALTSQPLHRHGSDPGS
Test: qHTS Assay for Small Molecule Inhibitors of the Human hERG Channel Activity (AID 588834);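 also: lower thallium flux fluorescence means stronger hERG block; nearly all actives have a fitted effect of over 50% in size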; as to activity change, negative = inhibition: top concentration of the series differs between compounds
Settings: U2OS BacMam hERG, FluxOR thallium flux fluorescence; series mostly up to 46.1 µM; activity change, negative = inhibition: at the top concentration
How it was run: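 Kinetic FDSS fluorescence; U2OS + hERG BacMam (~100 virus particles/cell); FluxOR Tl+ flux; ~10 min cpd; AC50 (Hill).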
% is scaled to controls: 0 for no effect and ±100 for the full control effect; potency is read from the fitted curve at half-maximal effect.

Structure (SMILES) | activity change, negative = inhibition | Potency
N[C@H](C(=O)O)c1ccc(O)cc1 | 7.24% | 
COC(=O)[C@H]1[C@H]2C[C@@H]3c4[nH]c5cc(OC)ccc5c4CCN3C[C@H]2C[C@@H](OC(=O)COc2ccc(OC)cc2)[C@@H]1OC |  | 0.141 µM (active)
COc1ccc2cc1Oc1ccc(cc1)C[C@H]1c3c(cc4c(c3Oc3cc5c(cc3OC)CCN(C)[C@@H]5C2)OCO4)CCN1C |  | 14.1 µM (active)
CC1(C)Oc2ccc(C#N)cc2[C@@H](N2CCCC2=O)[C@@H]1O | -4.12% | 
CN(N=O)C(=O)N[C@@H]1[C@@H](O)[C@H](O)[C@@H](CO)O[C@@H]1O | -6.62% [at 20.6 µM] | 
Cc1cc(O)cc2c1O[C@](C)(CCC[C@H](C)CCC[C@H](C)CCCC(C)C)CC2 | 4.92% | 
C[C@@H](O)[C@H](N)C(=O)O | -5.85% | 
CO/N=C(\C(=O)N[C@@H]1C(=O)N2C(C(=O)O)=C(CSc3nc(=O)c(O)nn3C)CS[C@H]12)c1csc(N)n1 | -1.22% | 
O=Cc1ccccc1C=O | 0.111% | 
CC1CC(OC(=O)C(O)c2ccccc2)CC(C)(C)N1C (stereo unspecified) | -3.28% | 
N[C@H]1C(O)O[C@H](CO)[C@@H](O)[C@@H]1O (stereo partly specified) | -10.5% | 
CCN(CC)C(=O)Nc1ccc(OCC(O)CNC(C)(C)C)c(C(C)=O)c1 (stereo unspecified) | 6.3% | 
C[C@]12CC[C@@H]3c4ccc(O)cc4CC[C@H]3[C@@H]1CC[C@@H]2OC(=O)CCC1CCCC1 | -24.8% | 
O=C(Oc1ccccc1C(=O)O)c1ccccc1O | 0.572% | 
CS(=O)(=O)c1ccc([C@@H](O)[C@@H](CF)NC(=O)C(Cl)Cl)cc1 | 2.35% [at 20.6 µM] | 
CC1(C)S[C@@H]2[C@H](NC(=O)Cc3ccccc3)C(=O)N2[C@H]1C(=O)O (tested in a mixture with another compound) | 4.24% | 
